Growth inhibition data for nine compounds are collected here from PubChem BioAssay (NCI).

Compounds without any hit were thinned out: in the full panel of roughly 79,000, 15% have a hit. Unmarked numbers belong to inactive results. Active and inactive are the calls of the source. No stated cut-off is given here; in the data, active means growth inhibition above about 70%; inactive means the rest.

The nature of assay [1]: NCI Yeast Anticancer Drug Screen. Data for the rad50 strain (AID 155).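 Further: 0% = growth of vehicle-only cultures of the same strain.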 Particulars: S. cerevisiae rad50 strain growth inhibition, stronger effect = higher value. The method in brief:
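Cells are treated with compound, grown, and their growth is then scored against vehicle-only cultures of the same repair-deficient yeast strain.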

Assay [2] can be described thus: NCI Yeast Anticancer Drug Screen. Data for the mec2-1 strain (AID 157). The note with it: S. cerevisiae mec2-1 strain, stronger effect = higher value. An outline of the steps: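 Compounds were applied to mec2-1 yeast cells. Their growth was then compared with that of vehicle-treated cultures to give growth inhibition.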
Assay [3] in a line: NCI Yeast Anticancer Drug Screen. Data for the sgs1 mgt1 strain (AID 161).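 Further: 0% = growth of cultures given vehicle only.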 The note with it: S. cerevisiae sgs1 mgt1 strain, stronger effect = higher value. The method in brief:
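Percent growth inhibition was derived by comparing compound-exposed mutant yeast with vehicle-exposed cultures. The strain carries alterations in DNA damage repair.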

Assay [4] in a line: NCI Yeast Anticancer Drug Screen. Data for the cln2 rad14 strain (AID 165).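 Further: 0% = growth equal to vehicle treated cultures.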 The note with it: S. cerevisiae cln2 rad14 strain, stronger effect = higher value. An outline of the steps:
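Strain: cln2 rad14 yeast, altered in cell cycle control and DNA damage repair. Read-out: growth inhibition vs vehicle.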

A short description of assay [5]: NCI Yeast Anticancer Drug Screen. Data for the bub3 strain (AID 167). The note with it: S. cerevisiae bub3 mutant strain, stronger effect = higher value. An outline of the steps:
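Part of a panel of yeast mutants defective in DNA damage repair or cell cycle regulation. Each strain is grown with compound, and inhibition is calculated relative to solvent-treated cultures.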

Assay [6] is described as follows: NCI Yeast Anticancer Drug Screen. Data for the mlh1 rad18 strain (AID 175). Particulars: S. cerevisiae mlh1 rad18 strain growth inhibition, stronger effect = higher value. An outline of the steps:
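A repair-deficient yeast strain is exposed to test compound, and growth is scored relative to vehicle-treated controls.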

The mark [7] stands for this setting: at 5.0 µM (retest, dose inferred, filed as 0.5).
Setting [8] is: at 50.0 µM (retest, dose inferred, filed as 5.0).

On to `N=c1n(CC(=O)NC23CC4CC(CC(C4)C2)C3)c2ccccc2n1Cc1ccc(Cl)cc1`, for which the growth inhibition was 33% in assay [1] (setting [7]); 33% in assay [1] (setting [8]); 92.5% (active) in assay [1] (at 50.0 µM); 13% in assay [2] (setting [7]); 13% in assay [2] (setting [8]); 93.3% (active) in assay [2] (at 50.0 µM). In addition, the growth inhibition in assay [3] (setting [7]) was 14%; in assay [3] (setting [8]), 14%; in assay [3] (at 50.0 µM), 93.4% (active); in assay [4] (setting [7]), -2%; in assay [4] (setting [8]), -2%; in assay [4] (at 50.0 µM), 92.4% (active). Besides, the growth inhibition in assay [5] (setting [7]) is -2%; in assay [5] (setting [8]), -2%; in assay [5] (at 50.0 µM) it was 91.4% (active); in assay [6] (setting [7]) it was 13%; in assay [6] (setting [8]) it was 13%; in assay [6] (at 50.0 µM), 90.3% (active).
For the compound `CSC(=S)NN=C(c1ccccn1)c1ccccn1`, the growth inhibition is 78% (active) in assay [1] (setting [7]); 96% (active) in assay [1] (setting [8]); 94% (active) in assay [1] (at 50.0 µM); 24% in assay [2] (setting [7]); 31% in assay [2] (setting [8]); 97.8% (active) in assay [2] (at 50.0 µM). In addition, the growth inhibition is 92% (active) in assay [3] (setting [7]); 99% (active) in assay [3] (setting [8]); 85.4% (active) in assay [3] (at 50.0 µM); 4% in assay [4] (setting [7]); -19% in assay [4] (setting [8]); 91.7% (active) in assay [4] (at 50.0 µM). The growth inhibition in assay [5] (setting [7]) is -5%; in assay [5] (setting [8]), 96% (active); in assay [5] (at 50.0 µM), -8.05%; in assay [6] (setting [7]), 78% (active); in assay [6] (setting [8]), 80% (active); in assay [6] (at 50.0 µM), 36%.
As for `CCCCCCN(CCCCCC)CCCCCC`, the growth inhibition in assay [1] (setting [7]) was 3%; in assay [1] (setting [8]), -4%; in assay [1] (at 50.0 µM), 28.6%; in assay [2] (setting [7]), -2%; in assay [2] (setting [8]) it was -7%; in assay [2] (at 50.0 µM), 10.8%. Besides, the growth inhibition was 0% in assay [3] (setting [7]); -2% in assay [3] (setting [8]); 9.75% in assay [3] (at 50.0 µM); -37% in assay [4] (setting [7]); -6% in assay [4] (setting [8]); 3.55% in assay [4] (at 50.0 µM). For the same compound, the growth inhibition in assay [6] (setting [7]) is -3%; in assay [6] (setting [8]) it was 3%; in assay [6] (at 50.0 µM) it was 35.8%.
Take `Cc1nnc(NS(=O)(=O)c2ccc(N=Nc3cc(N=Nc4ccc(S(=O)(=O)Nc5nnc(C)s5)cc4)c4c(NC(=O)C(Cl)Cl)cccc4c3OC(=O)C(Cl)Cl)cc2)s1` (tested in a mixture with another compound): the growth inhibition was 90% (active) in assay [1] (setting [7]); -11% in assay [1] (setting [8]); 51.8% in assay [1] (at 50.0 µM); 92% (active) in assay [2] (setting [7]); 24% in assay [2] (setting [8]); 53.6% in assay [2] (at 50.0 µM). Further, the growth inhibition is 89% (active) in assay [3] (setting [7]); -9% in assay [3] (setting [8]); 69.5% in assay [3] (at 50.0 µM); 91% (active) in assay [5] (setting [7]); -3% in assay [5] (setting [8]); 58.2% in assay [5] (at 50.0 µM). The growth inhibition in assay [6] (setting [7]) was 80% (active); in assay [6] (setting [8]), -44%; in assay [6] (at 50.0 µM) it was 79.5% (active).
Take `CC(Cl)C(=O)Nc1cc2ccccc2oc1=O` (configuration not stated): the growth inhibition was -7% in assay [1] (setting [7]); 9% in assay [1] (setting [8]); 10.7% in assay [1] (at 50.0 µM); -3% in assay [2] (setting [7]); 7% in assay [2] (setting [8]); 6.15% in assay [2] (at 50.0 µM). The growth inhibition is 6% in assay [3] (setting [7]); 4% in assay [3] (setting [8]); 9.2% in assay [3] (at 50.0 µM); 10% in assay [4] (setting [7]); -1% in assay [4] (setting [8]); 0.35% in assay [4] (at 50.0 µM). The growth inhibition in assay [6] (setting [7]) is -21%; in assay [6] (setting [8]) it was -3%; in assay [6] (at 50.0 µM), -11.2%.
Take `CC12CCC(O)CC1CCC1C2CCC2(C)C(NC(=O)N(CCCl)N=O)CCC12` (configuration not stated): the growth inhibition is 6% in assay [1] (setting [7]); 74% (active) in assay [1] (setting [8]); 91.3% (active) in assay [1] (at 50.0 µM); 2% in assay [2] (setting [7]); 78% (active) in assay [2] (setting [8]); 80.5% (active) in assay [2] (at 50.0 µM). For the same compound, the growth inhibition in assay [3] (setting [7]) was -205%; in assay [3] (setting [8]), 84% (active); in assay [3] (at 50.0 µM), 92.9% (active); in assay [4] (setting [7]), -1%; in assay [4] (setting [8]), 35%; in assay [4] (at 50.0 µM) it was 65.8%. Further, the growth inhibition in assay [6] (setting [7]) was 46%; in assay [6] (setting [8]), 94% (active); in assay [6] (at 50.0 µM) it was 94.5% (active).
For the compound `CCOC(=O)C(Br)c1nc2ccccc2[nH]c1=O` (configuration not stated), the growth inhibition in assay [1] (setting [7]) was 2%; in assay [1] (setting [8]) it was 73% (active); in assay [1] (at 50.0 µM), 68.3%; in assay [2] (setting [7]), -10%; in assay [2] (setting [8]), 81% (active); in assay [2] (at 50.0 µM), 74.2% (active). The growth inhibition was 2% in assay [3] (setting [7]); 96% (active) in assay [3] (setting [8]); 49.1% in assay [3] (at 50.0 µM); 2% in assay [4] (setting [7]); 49% in assay [4] (setting [8]); 28.7% in assay [4] (at 50.0 µM). Besides, the growth inhibition in assay [5] (setting [7]) is -7%; in assay [5] (setting [8]), 86% (active); in assay [5] (at 50.0 µM), 81.6% (active); in assay [6] (setting [7]) it was -5%; in assay [6] (setting [8]), 98% (active); in assay [6] (at 50.0 µM), 92.2% (active).
As to `CCn1c(=O)cc2n(C)c3ccccc3n2c1=O`, the growth inhibition in assay [1] (setting [7]) was -30%; in assay [1] (setting [8]) it was -23%; in assay [1] (at 50.0 µM) it was 17.3%; in assay [2] (setting [7]), 0%; in assay [2] (setting [8]), -7%; in assay [2] (at 50.0 µM), 17.4%. In addition, the growth inhibition in assay [3] (setting [7]) was -15%; in assay [3] (setting [8]), -28%; in assay [3] (at 50.0 µM) it was -5.15%; in assay [4] (setting [7]) it was -39%; in assay [4] (setting [8]) it was -24%; in assay [4] (at 50.0 µM) it was 62.7%. Moreover, the growth inhibition is -23% in assay [5] (setting [7]); -15% in assay [5] (setting [8]); 0.6% in assay [5] (at 50.0 µM); -36% in assay [6] (setting [7]); -14% in assay [6] (setting [8]); 23.4% in assay [6] (at 50.0 µM).
As for `CN(C)CC(O)c1cc(-c2ccc(Cl)cc2)nc2c(Cl)cc(Cl)cc12` (configuration not stated), the growth inhibition in assay [1] (setting [7]) was 11%; in assay [1] (setting [8]), 99% (active); in assay [1] (at 50.0 µM), 99.2% (active); in assay [2] (setting [7]), 12%; in assay [2] (setting [8]), 99% (active); in assay [2] (at 50.0 µM), 99.4% (active). In addition, the growth inhibition in assay [4] (setting [7]) was 9%; in assay [4] (setting [8]), 97% (active); in assay [4] (at 50.0 µM) it was 99.3% (active); in assay [5] (setting [7]) it was 8%; in assay [5] (setting [8]), 99% (active); in assay [5] (at 50.0 µM) it was 99.5% (active). Also, the growth inhibition in assay [6] (setting [7]) was 46%; in assay [6] (setting [8]) it was 99% (active); in assay [6] (at 50.0 µM), 99.4% (active).
